Source: the supplement of paper PMC10849652
Targets with a hit are over-represented here; the source holds about 7,900 in all. About 0.6% of all pairs of compound and target were hits. Unmarked numbers belong to inactive results.

Tests used:
Test in all cases: log2 fold change, soluble protein after heating vs DMSO (PISA); higher = thermal stabilisation; K562 cells, 10 uM, 30 min; active = over 0.2 and 3.5 SD of the protein, either way, in both replicates (recomputed)
[1] = compound: CS(=O)(=O)c1ccc(-c2cnc(N)c(C(=O)Nc3ccccc3)n2)cc1
Method in brief: (§1)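 For each measurement, 10 μM compound was applied for 30 min to K562 cells at 2×10^6 cells/mL. Aliquots were heated for 3 min across 48°C-58°C, pooled, and extracted in PBS with 0.5% NP-40 at 4°C; the supernatant after 21,000xg for 90 min was soluble protein. This was quantified by TMTpro 16plex LC-MS/MS with channel sums equalised, and thermal stability was reported relative to control samples from duplicates, on a log2 fold-change scale.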

[2] = compound: C[C@@H](Oc1cc(-c2cnn(C3CCNCC3)c2)cnc1N)c1c(Cl)ccc(F)c1Cl [crizotinib]
Method in brief: as §1

[3] = compound: C[C@@H]1COCCN1C2=NC(=NC(=C2)C3(CC3)S(=O)(=O)C)C4=C5C=CNC5=CC=C4
Method in brief: as §1

[4] = compound: C[C@H](C1=CC=C(C=C1)C(=O)NC2=C3C=CNC3=NC=C2)N
Method in brief: as §1

[5] = compound: C[C@H](Nc1ncnc2nc[nH]c12)c1cc2cccc(Cl)c2c(=O)n1-c1ccccc1 [duvelisib]
Method in brief: as §1

[6] = compound: Cc1cc(Nc2cc(CN3CCOCC3)c3nc(C)c(Cc4ccc(Cl)cc4F)n3n2)n[nH]1 [gandotinib]
Method in brief: as §1

[7] = compound: Cc1cc(Nc2cc(N3CCN(C)CC3)nc(Sc3ccc(NC(=O)C4CC4)cc3)n2)n[nH]1 [tozasertib]
Method in brief: as §1

[8] = compound: Cc1cc(SCc2sc(-c3ccc(C(F)(F)F)cc3)nc2C)ccc1OCC(=O)O
Method in brief: as §1

[9] = compound: Cc1ccc(-n2nc(C(C)(C)C)cc2NC(=O)Nc2ccc(OCCN3CCOCC3)c3ccccc23)cc1 [doramapimod]
Method in brief: as §1

[10] = compound: Cc1ccc(C(=O)N(CCCN)[C@@H](c2nc3cc(Cl)ccc3c(=O)n2Cc2ccccc2)C(C)C)cc1 [ispinesib]
Method in brief: as §1

UniProt O43847, sequence (O43847 whole entry, looked up): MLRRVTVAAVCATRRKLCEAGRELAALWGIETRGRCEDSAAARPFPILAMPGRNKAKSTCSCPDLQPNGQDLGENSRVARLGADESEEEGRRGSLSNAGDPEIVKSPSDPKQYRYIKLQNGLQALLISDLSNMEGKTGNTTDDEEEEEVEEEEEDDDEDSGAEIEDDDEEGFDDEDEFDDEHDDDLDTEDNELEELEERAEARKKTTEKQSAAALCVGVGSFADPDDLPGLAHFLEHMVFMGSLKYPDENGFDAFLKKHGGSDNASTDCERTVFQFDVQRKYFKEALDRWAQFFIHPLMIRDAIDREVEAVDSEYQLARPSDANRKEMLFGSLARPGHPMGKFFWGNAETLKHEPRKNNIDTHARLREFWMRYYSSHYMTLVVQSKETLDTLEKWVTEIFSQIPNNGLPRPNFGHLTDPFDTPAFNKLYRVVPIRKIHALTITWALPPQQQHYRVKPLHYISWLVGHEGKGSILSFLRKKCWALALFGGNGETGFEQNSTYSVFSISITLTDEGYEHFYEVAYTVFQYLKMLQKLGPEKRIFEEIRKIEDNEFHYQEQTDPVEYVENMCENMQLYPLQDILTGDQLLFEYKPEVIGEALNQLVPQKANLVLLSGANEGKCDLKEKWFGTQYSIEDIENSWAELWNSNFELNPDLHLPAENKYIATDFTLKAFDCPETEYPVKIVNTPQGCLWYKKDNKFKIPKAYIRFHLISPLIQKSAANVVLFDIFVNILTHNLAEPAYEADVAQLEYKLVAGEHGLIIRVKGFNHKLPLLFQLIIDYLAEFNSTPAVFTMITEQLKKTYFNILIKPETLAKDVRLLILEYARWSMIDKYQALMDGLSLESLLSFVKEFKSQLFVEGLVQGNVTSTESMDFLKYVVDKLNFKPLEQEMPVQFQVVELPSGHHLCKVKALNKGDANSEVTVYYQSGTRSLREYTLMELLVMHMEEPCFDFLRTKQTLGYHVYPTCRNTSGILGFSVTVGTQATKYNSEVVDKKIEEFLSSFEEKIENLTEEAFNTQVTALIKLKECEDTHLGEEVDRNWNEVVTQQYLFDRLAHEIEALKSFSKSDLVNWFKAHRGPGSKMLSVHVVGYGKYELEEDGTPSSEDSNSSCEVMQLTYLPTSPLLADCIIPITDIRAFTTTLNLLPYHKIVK
UniProt O60313, sequence (O60313 whole entry, looked up): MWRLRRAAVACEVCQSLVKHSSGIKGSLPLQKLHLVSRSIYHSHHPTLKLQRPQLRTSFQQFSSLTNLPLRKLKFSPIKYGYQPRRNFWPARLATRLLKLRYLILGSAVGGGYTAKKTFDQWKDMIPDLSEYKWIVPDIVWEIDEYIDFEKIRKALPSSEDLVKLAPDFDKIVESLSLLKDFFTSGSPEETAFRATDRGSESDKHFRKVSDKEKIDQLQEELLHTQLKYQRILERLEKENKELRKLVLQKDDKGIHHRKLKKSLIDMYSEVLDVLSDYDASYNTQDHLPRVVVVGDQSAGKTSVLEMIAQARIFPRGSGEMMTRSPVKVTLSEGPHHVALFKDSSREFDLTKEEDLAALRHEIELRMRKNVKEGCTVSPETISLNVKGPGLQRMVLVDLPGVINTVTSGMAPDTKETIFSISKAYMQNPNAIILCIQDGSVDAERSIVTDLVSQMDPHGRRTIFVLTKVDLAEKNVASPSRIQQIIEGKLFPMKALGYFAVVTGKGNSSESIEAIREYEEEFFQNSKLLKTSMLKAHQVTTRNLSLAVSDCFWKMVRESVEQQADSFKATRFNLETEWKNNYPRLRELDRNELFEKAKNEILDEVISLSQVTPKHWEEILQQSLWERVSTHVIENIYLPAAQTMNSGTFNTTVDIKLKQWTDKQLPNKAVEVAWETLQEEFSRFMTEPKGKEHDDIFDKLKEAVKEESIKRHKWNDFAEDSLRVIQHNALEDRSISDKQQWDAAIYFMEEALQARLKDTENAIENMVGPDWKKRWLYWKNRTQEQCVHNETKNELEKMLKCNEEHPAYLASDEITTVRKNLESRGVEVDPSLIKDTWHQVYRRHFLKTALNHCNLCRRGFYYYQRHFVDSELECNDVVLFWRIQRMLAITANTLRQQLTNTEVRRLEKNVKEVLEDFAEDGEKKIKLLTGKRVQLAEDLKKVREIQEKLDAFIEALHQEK
UniProt P35580, sequence (P35580 whole entry, looked up): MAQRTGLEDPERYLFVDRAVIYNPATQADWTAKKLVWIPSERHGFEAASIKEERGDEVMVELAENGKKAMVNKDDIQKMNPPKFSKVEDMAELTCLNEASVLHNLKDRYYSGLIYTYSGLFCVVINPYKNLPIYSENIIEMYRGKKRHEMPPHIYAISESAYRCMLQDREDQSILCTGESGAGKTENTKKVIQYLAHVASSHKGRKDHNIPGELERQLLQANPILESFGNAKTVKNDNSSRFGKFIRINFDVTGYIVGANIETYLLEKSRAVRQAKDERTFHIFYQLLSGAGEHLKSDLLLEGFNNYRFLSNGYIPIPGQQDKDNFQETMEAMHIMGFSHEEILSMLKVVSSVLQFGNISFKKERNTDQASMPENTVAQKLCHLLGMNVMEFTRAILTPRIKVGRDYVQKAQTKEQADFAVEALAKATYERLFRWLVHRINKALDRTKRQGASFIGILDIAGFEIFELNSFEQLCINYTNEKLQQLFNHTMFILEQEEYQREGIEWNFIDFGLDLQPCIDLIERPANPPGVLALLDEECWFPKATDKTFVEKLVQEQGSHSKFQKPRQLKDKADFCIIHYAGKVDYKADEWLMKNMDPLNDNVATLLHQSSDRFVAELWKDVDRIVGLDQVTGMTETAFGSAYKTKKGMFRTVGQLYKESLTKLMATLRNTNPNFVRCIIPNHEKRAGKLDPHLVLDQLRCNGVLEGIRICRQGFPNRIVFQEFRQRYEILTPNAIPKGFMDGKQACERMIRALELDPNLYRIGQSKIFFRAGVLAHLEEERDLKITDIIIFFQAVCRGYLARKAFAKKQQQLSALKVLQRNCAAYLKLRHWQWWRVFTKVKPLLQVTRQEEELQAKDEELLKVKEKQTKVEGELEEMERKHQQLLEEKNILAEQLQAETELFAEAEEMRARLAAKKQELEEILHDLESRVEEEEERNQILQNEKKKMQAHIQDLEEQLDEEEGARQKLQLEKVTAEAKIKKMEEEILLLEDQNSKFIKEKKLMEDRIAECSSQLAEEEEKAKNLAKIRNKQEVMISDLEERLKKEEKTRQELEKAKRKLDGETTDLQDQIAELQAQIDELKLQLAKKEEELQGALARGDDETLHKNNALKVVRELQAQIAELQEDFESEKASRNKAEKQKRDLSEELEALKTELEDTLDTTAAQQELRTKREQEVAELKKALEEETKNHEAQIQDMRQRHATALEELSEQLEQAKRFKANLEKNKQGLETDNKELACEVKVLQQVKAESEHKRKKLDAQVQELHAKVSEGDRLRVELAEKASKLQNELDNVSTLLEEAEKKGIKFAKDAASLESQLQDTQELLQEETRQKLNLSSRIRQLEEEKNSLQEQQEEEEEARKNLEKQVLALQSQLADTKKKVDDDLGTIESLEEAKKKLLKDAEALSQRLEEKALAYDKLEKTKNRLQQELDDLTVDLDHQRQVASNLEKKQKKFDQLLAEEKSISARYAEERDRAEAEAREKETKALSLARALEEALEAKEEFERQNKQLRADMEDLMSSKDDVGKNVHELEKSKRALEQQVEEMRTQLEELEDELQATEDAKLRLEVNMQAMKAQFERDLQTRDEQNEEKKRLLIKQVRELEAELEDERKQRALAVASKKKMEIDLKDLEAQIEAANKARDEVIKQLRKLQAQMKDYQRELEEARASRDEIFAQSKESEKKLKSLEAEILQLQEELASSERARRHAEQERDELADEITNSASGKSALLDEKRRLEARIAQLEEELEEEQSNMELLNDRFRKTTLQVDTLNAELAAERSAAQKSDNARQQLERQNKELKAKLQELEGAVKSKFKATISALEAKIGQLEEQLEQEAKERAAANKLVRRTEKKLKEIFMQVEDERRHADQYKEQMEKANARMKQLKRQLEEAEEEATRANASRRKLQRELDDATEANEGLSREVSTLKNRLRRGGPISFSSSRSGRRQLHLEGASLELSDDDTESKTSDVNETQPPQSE
UniProt Q9UBD5, sequence (Q9UBD5 whole entry, looked up): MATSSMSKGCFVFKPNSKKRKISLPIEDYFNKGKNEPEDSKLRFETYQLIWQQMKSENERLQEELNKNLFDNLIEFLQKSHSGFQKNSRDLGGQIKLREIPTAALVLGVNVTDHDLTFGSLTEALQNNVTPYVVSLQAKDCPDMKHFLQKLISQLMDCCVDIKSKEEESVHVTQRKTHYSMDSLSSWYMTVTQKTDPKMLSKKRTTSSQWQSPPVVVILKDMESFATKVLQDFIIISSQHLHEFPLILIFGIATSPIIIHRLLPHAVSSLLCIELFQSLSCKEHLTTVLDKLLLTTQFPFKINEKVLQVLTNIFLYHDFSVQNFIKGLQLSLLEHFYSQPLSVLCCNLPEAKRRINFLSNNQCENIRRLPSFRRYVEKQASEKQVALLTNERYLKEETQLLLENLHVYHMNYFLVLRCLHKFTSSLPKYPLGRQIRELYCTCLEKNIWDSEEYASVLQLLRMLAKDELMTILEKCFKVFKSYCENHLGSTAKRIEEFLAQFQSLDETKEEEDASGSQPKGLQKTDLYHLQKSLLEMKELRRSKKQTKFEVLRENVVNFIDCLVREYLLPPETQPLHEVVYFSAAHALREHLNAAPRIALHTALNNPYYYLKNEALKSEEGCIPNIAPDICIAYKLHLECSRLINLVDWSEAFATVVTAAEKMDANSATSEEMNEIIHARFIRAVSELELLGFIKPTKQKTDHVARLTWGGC
UniProt P84157, sequence (P84157 whole entry, looked up): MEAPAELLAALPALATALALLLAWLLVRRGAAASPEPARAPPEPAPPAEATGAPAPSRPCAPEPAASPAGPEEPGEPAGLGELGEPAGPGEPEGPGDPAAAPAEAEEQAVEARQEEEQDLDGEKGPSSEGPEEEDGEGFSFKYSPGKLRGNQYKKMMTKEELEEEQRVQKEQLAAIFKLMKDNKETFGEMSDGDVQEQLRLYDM

| Target | log2 fold change [1] | log2 fold change [2] | log2 fold change [3] | log2 fold change [4] | log2 fold change [5] | log2 fold change [6] | log2 fold change [7] | log2 fold change [8] | log2 fold change [9] | log2 fold change [10] |
| --- | --- | --- | --- | --- | --- | --- | --- | --- | --- | --- |
| OSTM1 (UniProt Q86WC4) | -0.014 | -0.244 | 0.028 | -0.021 | -0.017 | -0.225 | -0.003 | -0.033 | 0.041 | -0.308 (active) |
| MTOR (UniProt P42345) | 0.003 | -0.23 | 0.08 | 0.06 | 0.025 | -0.138 | 0.044 | 0.024 | 0.001 | -0.184 |
| NUDCD2 (UniProt Q8WVJ2) | 0.049 | -0.02 | 0.1 | -0.077 | 0.004 | -0.042 | 0.149 | 0.073 | -0.049 | -0.12 |
| OPA1 isoform 2 (UniProt O60313) | 0.056 | -0.326 (active) | 0.048 | -0.003 | 0.034 | -0.063 | -0.075 | 0.054 | -0.031 | -0.337 (active) |
| MT-ND4 (UniProt P03905) | -0.107 | 0.008 | 0.052 | -0.148 | 0.079 | -0.104 | 0.06 | -0.066 | 0 | 0.118 |
| NT5DC1 (UniProt Q5TFE4) | 0.045 | 0.071 | 0.046 | -0.052 | 0.05 | 0.019 | 0.004 | -0.038 | -0.018 | 0.037 |
| NDUFA9 (UniProt Q16795) | 0.007 | -0.139 | 0.079 | 0.022 | 0.006 | -0.115 | -0.038 | 0.052 | -0.031 | -0.122 |
| MKNK1 (UniProt Q9BUB5) | 0.038 | -0.082 | -0.039 | 0.31 (active) | 0.031 | 0.038 | 0.085 | 0.057 | 0.054 | -0.03 |
| NOP2 isoform 4 (UniProt P46087) | 0 | -0.127 | -0.25 | 0.673 | -0.166 | 0.231 | 0.084 | -0.022 | 0.219 | 0.163 |
| NEDD4 isoform 4 (UniProt P46934) | -0.05 | -0.081 | 0.095 | -0.039 | -0.006 | -0.061 | 0.093 | -0.009 | -0.042 | -0.022 |
| OPHN1 (UniProt O60890) | 0.011 | -0.06 | 0.107 | 0.14 | 0.103 | -0.636 (active) | -0.035 | -0.21 | 0.26 | 0.018 |
| MITD1 (UniProt Q8WV92) | -0.082 | -0.271 | -0.055 | 0.133 | 0.011 | -0.068 | -0.075 | -0.147 | 0.103 | -0.072 |
| MYH10 isoform 3 (UniProt P35580) | -0.013 | -0.038 | 0.056 | -0.026 | 0.023 | -0.004 | -0.009 | 0.013 | 0.009 | 0.01 |
| MRPL34 (UniProt Q9BQ48) | -0.004 | -0.045 | 0.077 | 0.179 | -0.079 | 0.164 | -0.002 | 0.051 | 0.152 | -0.284 |
| MRPS33 (UniProt Q9Y291) | 0.041 | 0.005 | 0.005 | 0.168 | -0.034 | -0.034 | 0.02 | 0.121 | 0.034 | -0.485 (active) |
| NDUFAF6 (UniProt Q330K2) | -0.052 | -0.197 | 0.182 | -0.025 | 0.144 | -0.167 | -0.051 | 0.027 | -0.065 | -0.273 |
| MYH11 isoform 2 (UniProt P35749) | -0.026 | -0.025 | 0.01 | -0.078 | 0 | 0.014 | -0.032 | 0.009 | 0.057 | -0.012 |
| MRPS2 (UniProt Q9Y399) | -0.043 | 0.078 | 0.032 | 0.048 | -0.003 | -0.117 | 0.027 | 0.022 | -0.049 | -0.352 (active) |
| MRPS10 (UniProt P82664) | 0.028 | 0.005 | -0.033 | 0.08 | -0.005 | 0.019 | 0.002 | 0.002 | 0.029 | -0.265 (active) |
| MRPS17 (UniProt Q9Y2R5) | 0.038 | 0.034 | 0.097 | 0.076 | 0.012 | -0.06 | -0.019 | 0.166 | 0.033 | -0.345 (active) |
| MXRA7 (UniProt P84157) | 0.043 | -0.012 | 0.051 | -0.138 | -0.069 | -0.122 | 0.005 | 0.047 | 0.035 | 0.103 |
| MUL1 (UniProt Q969V5) | -0.023 | 0.038 | 0.078 | -0.006 | -0.042 | -0.018 | 0.083 | -0.02 | 0.056 | -0.01 |
| ORC3 isoform 2 (UniProt Q9UBD5) | -0.054 | -0.434 (active) | 0.015 | -0.005 | -0.03 | -0.044 | 0.062 | 0.177 | 0.016 | -0.17 |
| NNT (UniProt Q13423) | 0.031 | 0.032 | 0.047 | -0.06 | 0.025 | -0.246 (active) | 0.015 | -0.006 | -0.023 | 0.02 |
| NRDC isoform 2 (UniProt O43847) | 0.034 | -0.065 | 0.054 | -0.034 | 0.008 | -0.029 | 0.02 | 0.089 | -0.036 | -0.022 |
| NMNAT1 (UniProt Q9HAN9) | -0.053 | -0.016 | -0.435 | 0.164 | -0.046 | 0.132 | 0.024 | -0.056 | 0.296 | -0.212 |
| NFATC2IP (UniProt Q8NCF5) | 0.014 | 0.023 | 0.195 | -0.009 | 0.121 | 0.011 | 0.03 | 0.045 | -0.03 | 0.024 |
| NARS2 (UniProt Q96I59) | 0.038 | -0.099 | 0.125 | -0.061 | 0.037 | 0.02 | -0.051 | -0.028 | -0.009 | -0.401 (active) |
| MRPL46 (UniProt Q9H2W6) | 0.042 | 0.039 | -0.019 | 0.186 | -0.024 | 0.026 | -0.031 | 0.054 | 0.06 | -0.157 |
| NDUFS8 (UniProt O00217) | 0.021 | -0.182 | 0.143 | -0.027 | 0.055 | -0.168 | -0.011 | 0.021 | -0.043 | -0.158 |
